The panel holds about 79,000 compounds, 15% with a hit somewhere; the sample as a whole holds those more often. A number with no mark means an inactive call. Activity calls are given as the source filed them. Rule as the data show it: active = growth inhibition above about 70%; inactive = the rest.

From PubChem BioAssay (NCI) come the findings set out here.

The nature of experiment [1]: NCI Yeast Anticancer Drug Screen. Data for the rad50 strain (AID 155).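 Also: 0% = growth of vehicle-only cultures of the same strain.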 The note with it: S. cerevisiae rad50 strain growth inhibition; at 50.0 µM; hits give high values. In a few lines: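 Relative growth inhibition (compound vs vehicle) was measured in yeast with a defined repair-gene alteration.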
Experiment [2] in a line: NCI Yeast Anticancer Drug Screen. Data for the mec2-1 strain (AID 157). The following applies: S. cerevisiae mec2-1 strain, at 50.0 µM, hits give high values. The gist of the method:
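Mutant yeast (mec2-1) grown with compound; growth inhibition relative to vehicle control reported.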

Experiment [3] in a line: NCI Yeast Anticancer Drug Screen. Data for the sgs1 mgt1 strain (AID 161).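 Also: 0% = growth of cultures given vehicle only.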 The note with it: S. cerevisiae sgs1 mgt1 strain, at 50.0 µM, hits give high values. In a few lines:
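This yeast growth screen uses a strain with defined DNA-repair lesions; compound-treated growth is compared with vehicle-treated growth.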

Experiment [4] in a line: NCI Yeast Anticancer Drug Screen. Data for the cln2 rad14 strain (AID 165).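 Also: 0% = growth equal to vehicle treated cultures.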 The note with it: S. cerevisiae cln2 rad14 strain, at 50.0 µM, hits give high values. The gist of the method:
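Readout is yeast growth inhibition versus vehicle-treated controls, using a strain with cln2 and rad14 alterations exposed to compound.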

Experiment [5] can be described thus: NCI Yeast Anticancer Drug Screen. Data for the bub3 strain (AID 167). The note with it: S. cerevisiae bub3 mutant strain, at 50.0 µM, hits give high values. The gist of the method:
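Screening used yeast with an engineered genetic alteration affecting cell cycle control. Compound-exposed cultures were compared with vehicle cultures, and reduced growth was taken as inhibition.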

Experiment [6] is described as follows: NCI Yeast Anticancer Drug Screen. Data for the mlh1 rad18 strain (AID 175). The following applies: S. cerevisiae mlh1 rad18 strain growth inhibition; at 50.0 µM; hits give high values. In a few lines:
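Genetically defined yeast (DNA repair-deficient) exposed to compounds; growth inhibition determined relative to vehicle.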

As to `CCC1C(C#N)=C(O)NC(O)=C1C#N`, the growth inhibition is 25.8% in experiment [1]; 6.1% in experiment [2]; 11.8% in experiment [3]; 8.6% in experiment [4]; 19.2% in experiment [5]; -1.65% in experiment [6].

For `CC(C)(C)C(=O)Nc1ccc(NS(=O)(=O)c2ccccc2)cc1`, the growth inhibition in experiment [1] is 6.85%; in experiment [2], -4.3%; in experiment [3], 2.85%; in experiment [4], 1.8%; in experiment [5] it was 2.9%; in experiment [6], -21.1%.

In the case of `O=S(=O)(/C=C/S(=O)(=O)c1ccccc1)c1ccccc1`, the growth inhibition is 98.4% (active) in experiment [1]; 98.8% (active) in experiment [2]; 98.8% (active) in experiment [3]; 97.9% (active) in experiment [4]; 98.5% (active) in experiment [5]; 98.2% (active) in experiment [6].

`O=C(O)C(Br)C(Br)C(=O)Nc1ccc(F)cc1` (stereo not drawn): the growth inhibition is 99.7% (active) in experiment [1]; 99.7% (active) in experiment [2]; 99.7% (active) in experiment [3]; 98.3% (active) in experiment [4]; 99.7% (active) in experiment [5]; 99.3% (active) in experiment [6].

On to `C/C(N=NS(=O)(=O)c1c(C)cc(C)cc1C)=C1\C=CC=CN1O`, for which the growth inhibition in experiment [1] is -26.4%; in experiment [2], -10.2%; in experiment [3], -8.25%; in experiment [4], -6.95%; in experiment [5] it was 4.15%; in experiment [6], -18.8%.

As for `COc1cc(N=C2C=CC(=O)C=C2)c2ncccc2c1`, the growth inhibition in experiment [1] was 2.95%; in experiment [2] it was 1.05%; in experiment [3] it was 4.1%; in experiment [4], -33.1%; in experiment [5] it was -0.7%; in experiment [6], 3.75%.

Take `COCCc1ccncc1`: the growth inhibition in experiment [1] is -0.85%; in experiment [2], -35.3%; in experiment [3], -31.3%; in experiment [4], -6.45%; in experiment [5], -15.8%; in experiment [6], -7.9%.

With `COc1cc([N+](=O)[O-])c(S(=O)(=O)O)cc1-n1nc(-c2ccccc2)n[n+]1-c1cc(S(=O)(=O)[O-])c([N+](=O)[O-])cc1OC`, the growth inhibition is -5.65% in experiment [1]; 4.15% in experiment [2]; -13.3% in experiment [3]; -22.7% in experiment [4]; -20.4% in experiment [5]; 16.2% in experiment [6].

For the compound `COc1ccc2c(c1)N(CC(C)CN(C)C)c1ccccc1S2` (stereo not drawn), the growth inhibition was 0.75% in experiment [1]; 25.7% in experiment [2]; -0.95% in experiment [3]; -3.75% in experiment [4]; 39.5% in experiment [5]; 11.4% in experiment [6].

Take `CC(=O)N1C(=O)NC(=O)C1(C)C`: the growth inhibition in experiment [1] is -7%; in experiment [2] it was -29.9%; in experiment [3], 6.65%; in experiment [4] it was -18.5%; in experiment [5] it was 1.5%; in experiment [6], -7.15%.

`CC(C)C(NC(=O)C1CSC(C)(C)N1C=O)C(=O)O` (stereo not drawn): the growth inhibition in experiment [1] is -1.6%; in experiment [2], -0.1%; in experiment [3], -3.3%; in experiment [4] it was -8.35%; in experiment [5], 6.55%; in experiment [6] it was 2.25%.

Turning to `COc1ccc(C2OC3=C(Nc4ccc([N+](=O)[O-])cc4N3)C2=O)cc1OC` (stereo not drawn), the growth inhibition in experiment [1] is -9.75%; in experiment [2], -24.2%; in experiment [3] it was -16.1%; in experiment [4], -3.7%; in experiment [5], -32.5%; in experiment [6], -0.7%.

For the compound `CC(O)CNCC(C)(C)N` (stereo not drawn), the growth inhibition in experiment [1] is -4.6%; in experiment [2], -4.65%; in experiment [3], -4.8%; in experiment [4], -7.5%; in experiment [5], 3.15%; in experiment [6] it was -1.95%.

On to `CCCCCCCCCCCCSC(=O)NCCC`, for which the growth inhibition in experiment [1] was -3.75%; in experiment [2], -2.05%; in experiment [3], 1.6%; in experiment [4], 0.05%; in experiment [5], 3.45%; in experiment [6], 1.4%.

`C1CCC(C2CCCC[N-]2)[N-]C1.[Cl][Cu][Cl]` (stereo not drawn): the growth inhibition in experiment [1] was 7.35%; in experiment [2], 10.3%; in experiment [3] it was 9.85%; in experiment [4], 9.6%; in experiment [5], -4.85%; in experiment [6], 13.7%.

On to `Clc1ccccc1C(N1CCCCC1)C(Cl)(Cl)Cl` (stereo not drawn), for which the growth inhibition was 26.6% in experiment [1]; 14.6% in experiment [2]; 12.8% in experiment [3]; 18% in experiment [4]; 3.85% in experiment [5]; 21.3% in experiment [6].

Regarding `Oc1cc2c(cc1C(c1ccc(Cl)cc1)N1CCCCC1)OCO2` (stereo not drawn), the growth inhibition is 9.65% in experiment [1]; -1.6% in experiment [2]; 1.25% in experiment [3]; -6.4% in experiment [4]; 11.1% in experiment [5]; 5.75% in experiment [6].

With `Cc1ccc(S(=O)(=O)CCOC(=O)Nc2ccccc2)cc1`, the growth inhibition in experiment [1] was 2.5%; in experiment [2], 12.6%; in experiment [3], 1.7%; in experiment [4], -12.4%; in experiment [5] it was -14.6%; in experiment [6], 11.5%.

Regarding `COC(=O)c1ccc(C(=O)OC)c(O)c1O`, the growth inhibition was 11.3% in experiment [1]; 27.9% in experiment [2]; 8.85% in experiment [3]; -2.85% in experiment [4]; 12.8% in experiment [5]; 16.4% in experiment [6].

With `CCCCc1ccc(Nc2nc(=S)c3[nH]cnc3[nH]2)cc1`, the growth inhibition in experiment [1] was 26.9%; in experiment [2] it was 19.6%; in experiment [3] it was 32.2%; in experiment [4], 23.9%; in experiment [5] it was 35%; in experiment [6], 6.5%.

Consider `CCc1ccccc1NC(=O)CCc1nc(=S)[nH][nH]1`, for which the growth inhibition was -24.8% in experiment [1]; 9.6% in experiment [2]; 2.9% in experiment [3]; 32.4% in experiment [4]; 20.1% in experiment [5]; 6.15% in experiment [6].

On to `CCOC(=O)C(NC(=O)Cc1ccccc1)C1NC(C(=O)O)CS1` (stereo not drawn), for which the growth inhibition in experiment [1] was 19.9%; in experiment [2] it was 1.8%; in experiment [3], 3.2%; in experiment [4] it was -14.8%; in experiment [5], -1.05%; in experiment [6], -13.8%.

For the compound `CNC(=O)C(c1ccccc1)C(F)(F)F` (stereo not drawn), the growth inhibition in experiment [1] was 8.1%; in experiment [2], 3.9%; in experiment [3] it was -6.7%; in experiment [4] it was -12.4%; in experiment [5] it was 10.3%; in experiment [6], 4.3%.

Take `OC1CCCC1c1ccccc1` (stereo not drawn): the growth inhibition is 6.4% in experiment [1]; -24.4% in experiment [2]; -11.9% in experiment [3]; -7.55% in experiment [4]; -3.7% in experiment [5]; 4.45% in experiment [6].

`Nc1cc(Cl)c(N)c(Cl)c1`: the growth inhibition in experiment [1] was 1.8%; in experiment [2], -21.6%; in experiment [3], -9.65%; in experiment [4] it was 14.1%; in experiment [5], -19.4%; in experiment [6], -0.9%.

On to `CCOc1nc(N)nc(C)c1N=Nc1cccc([N+](=O)[O-])c1`, for which the growth inhibition in experiment [1] was 20.9%; in experiment [2] it was 8.55%; in experiment [3], 7%; in experiment [4] it was -7.35%; in experiment [5], 36%; in experiment [6], 32%.

Regarding `CN(C)c1ccc(N=Cc2ccc3c(c2)OCO3)cc1`, the growth inhibition in experiment [1] was -6.65%; in experiment [2], 6.3%; in experiment [3] it was -15.3%; in experiment [4], -18.1%; in experiment [5], -6.1%; in experiment [6], -0.05%.

As for `O=C1CSc2nc3ccc(Br)cc3c(=O)n21`, the growth inhibition is 16% in experiment [1]; 9.1% in experiment [2]; 11.2% in experiment [3]; -19.4% in experiment [4]; 18.6% in experiment [5]; 20.9% in experiment [6].

With `CCOC(=O)c1cn(C)c2c1C(=O)C(C(=O)OCC)CC(=O)N2` (stereo not drawn), the growth inhibition is -4.55% in experiment [1]; -4.15% in experiment [2]; -11.6% in experiment [3]; -53.6% in experiment [4]; -6.4% in experiment [5]; -8.25% in experiment [6].

For the compound `O=C(Nc1ccc(Cl)cc1)Nc1nnc2nc(C(C(=O)c3ccc(O)cc3O)c3nc4nnc(NC(=O)Nc5ccc(Cl)cc5)n4[nH]c3=O)c(=O)[nH]n12`, the growth inhibition in experiment [1] is 25.6%; in experiment [2] it was 39.9%; in experiment [3], 44.2%; in experiment [4], 60.9%; in experiment [5], 14.7%; in experiment [6], 12.3%.

With `NC1=CCNN1`, the growth inhibition in experiment [1] is 8.7%; in experiment [2] it was -21.9%; in experiment [3], 4.1%; in experiment [4] it was 4.1%; in experiment [5], 11.3%; in experiment [6], 14.4%.

Regarding `COC(=O)c1cnc2nc(N3CCOCC3)[nH]n2c1=O`, the growth inhibition is 8.3% in experiment [1]; -0.3% in experiment [2]; -1.25% in experiment [3]; 4.1% in experiment [4]; -4.7% in experiment [5]; -10.5% in experiment [6].

As for `CN(C)S(=O)(=O)c1ccc(Nc2ccc(O)c3c2C(=O)c2c([N+](=O)[O-])ccc(O)c2C3=O)cc1`, the growth inhibition in experiment [1] is 54.9%; in experiment [2], 13.4%; in experiment [3] it was -31.9%; in experiment [4] it was -8.3%; in experiment [5], -27.8%; in experiment [6] it was 26.1%.

For `CCN(CCO)CC(=O)c1ccc(Cl)c(Cl)c1`, the growth inhibition in experiment [1] is 0.2%; in experiment [2] it was -12.5%; in experiment [3], -6.95%; in experiment [4], -13.8%; in experiment [5], 16.1%; in experiment [6], -0.9%.

Take `CCN(CC)CCC(=O)c1cnc(-c2ccccc2)nc1C`: the growth inhibition in experiment [1] is 7.35%; in experiment [2], 35.1%; in experiment [3], 38.7%; in experiment [4], 2.5%; in experiment [5] it was 17.5%; in experiment [6] it was 20.1%.

Turning to `O=C(CCCc1ccc([N+](=O)[O-])cc1)c1ccccc1`, the growth inhibition in experiment [1] is -5.85%; in experiment [2] it was -5.55%; in experiment [3], 1.2%; in experiment [4], -28.4%; in experiment [5] it was 3.5%; in experiment [6], -4.65%.

Consider `Nc1cccn2cnnc12`, for which the growth inhibition is 0.1% in experiment [1]; 15.9% in experiment [2]; -4.6% in experiment [3]; 17.4% in experiment [4]; 23.1% in experiment [5]; 19.4% in experiment [6].

Take `CN(C)CCNC(=O)CN`: the growth inhibition in experiment [1] is 0.15%; in experiment [2], -12.2%; in experiment [3], 4.1%; in experiment [4], -0.6%; in experiment [5], 5.9%; in experiment [6], 2.75%.
